# Source: PubChem
# CYP2C9 act = human CYP2C9 activators, primary screen, biochemical, luminescence. Cytochrome P450 2C9 (Homo sapiens), P11712. recombinant CYP2C9, luciferin-H conversion; hits give high values; factor 1 = untreated enzyme, 0 = blocked. activation factor at 5 µM. 96,000 compounds, 1.4% hits. AID 1024, 2008;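 active = activation factor of 2 or more for CYP2C9 at a 5 µM dose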;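 note: 0 = sulfaphenazole-blocked wells and 1 = vehicle-only wells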
# Measles CPE = compounds protecting cells from measles virus cytopathic effect, primary screen, measles RdRp inhibitor project, single point, MLSMR library, absorbance; Measles virus-infected cells, CPE protection; protection (pct of control), % at 4 µM; 140,000 compounds, 1.5% hits; AID 841, 2007; in the data active = protection mostly above about 24%, no sharp cut-off; inactive = mostly below about 26%
# CYP2C9 inhib = blockers of cytochrome P450 2C9 activity – biochemical, luminescence, ADME assay, primary screen | P11712 | inhibition, % at 5 µM | CYP2C9 Supersomes, luciferin-H conversion | 96,000 compounds, 20% hits;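 active = blocking of liver enzyme CYP2C9 beyond about 50% at 5 µM, limit read from the data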
# CYP2C19 activ = human CYP2C19 activators, primary screen, biochemical, luminescence; Cytochrome P450 2C19 (Homo sapiens), P33261; recombinant CYP2C19, luciferin-H EGE luminescence; hits give high values; 0 = fully inhibited enzyme, 1 = untreated enzyme; activation factor at 5 µM; 96,000 tested, under 10 active;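 active = activation factor of at least 2 at 5 µM in the primary screen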;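 note: 0 = wells with 2.5 mM tranylcypromine and 1 = vehicle-only wells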
# Target sequence (P33261 whole entry, looked up): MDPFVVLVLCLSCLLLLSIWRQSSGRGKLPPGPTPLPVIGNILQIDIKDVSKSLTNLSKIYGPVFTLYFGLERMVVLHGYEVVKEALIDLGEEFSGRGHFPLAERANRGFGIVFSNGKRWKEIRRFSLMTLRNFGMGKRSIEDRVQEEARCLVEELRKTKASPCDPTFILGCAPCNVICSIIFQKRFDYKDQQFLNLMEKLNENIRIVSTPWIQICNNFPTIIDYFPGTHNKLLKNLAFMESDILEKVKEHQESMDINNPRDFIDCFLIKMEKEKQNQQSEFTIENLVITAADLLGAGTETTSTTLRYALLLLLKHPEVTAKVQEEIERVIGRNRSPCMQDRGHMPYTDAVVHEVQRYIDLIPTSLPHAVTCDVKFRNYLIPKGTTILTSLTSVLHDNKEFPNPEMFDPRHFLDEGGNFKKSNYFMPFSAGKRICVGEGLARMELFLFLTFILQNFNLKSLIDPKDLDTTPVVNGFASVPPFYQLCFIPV
# CYP2C19 inh = blockers of cytochrome P450 2C19 activity – biochemical, luminescence, ADME assay, primary screen; P33261; AID 778, 2007; inhibition, % at 5 µM; 96,000 compounds, 21% hits; CYP2C19 Supersomes, luciferin-H EGE luminescence, 30 min;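 active = CYP2C19 inhibition above a set limit at 5 µM in the primary screen, cut at about 50% in these data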;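 note: plate controls were negative control wells for no effect and 2.5 mM tranylcypromine positive control for full effect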
# * = called active by the depositor; nt = no result shown; ! = not active in a repeat. Sampled rows, rich in hits. Any-hit rate of the full collection: about 22%.
SMILES,CYP2C9 act,Measles CPE,CYP2C9 inhib,CYP2C19 activ,CYP2C19 inh
COc1ccccc1NC(=O)C1=C(C)Nc2nc(-c3cccs3)nn2C1c1cccc(O)c1 (centres undefined),0.3,13,70*,0.7,33
Cc1cc2ccccc2c(=O)n1CC(=O)NC1CCCCCC1,1,15,0,0.4,64*
CCOC(=O)CSc1nnnn1-c1cc(OC)ccc1OC,0.4,4,65*,0.3,71*
COc1ccc(-n2nc(C(=O)N3CCN(c4ccc(F)cc4)CC3)c3ccccc3c2=O)c(OC)c1,0.4,24,56*,0.6,45
Cc1ccc(OCC(=O)NNC(=O)CSc2nnc(-c3ccc(C)cc3)n2C)cc1,nt,17,nt,nt,nt
CCOC(=O)/C(=C\c1cccnc1)C(=O)c1cc(C(C)=O)c(Nc2ccccc2)s1,0,17,100*,0.3,65*
O=c1c2cn[nH]c2nc(SCc2ccc3c(c2)OCCO3)n1-c1ccccc1,0.1,10,88*,0.1,90*
CCC(C)NC(=O)C1CCCCN1S(=O)(=O)c1ccc(F)cc1 (centres undefined),0.9,5,10,0.8,20
CCc1ccccc1NC(=O)CSc1nnc([C@@H](N)Cc2ccccc2)o1,nt,9,nt,nt,nt
CCOc1ccc(NC(=O)CSCC(=O)O)cc1,1,3,5,0.9,13
CNc1oc(-c2ccc(C)cc2)nc1P(=O)(c1ccccc1)c1ccccc1,0.2,6,81*,0.8,25
Cc1ccc(/C=C/C(=O)OC(C)C(=O)Nc2ncc(Cl)cc2Cl)o1 (centres undefined),nt,5,nt,nt,nt
Cc1cc2cc(CNC(=S)Nc3ccc(OC(F)(F)F)cc3)ccc2[nH]1,nt,6,nt,nt,nt
CCOC(=O)c1c(C)nc2sc(C(=O)Nc3ccccc3)c(N)c2c1-c1ccc(OC)cc1,0.2,-1,82*,0.2,76*
C/C(N)=C(/C#N)C(=O)CSc1ccc2c(c1)OCCO2,0.8,3,19,0.1,95*
Cc1ccc(C)c(C(C)NC(=O)c2ccccc2Br)c1 (centres undefined),nt,15,nt,nt,nt
Cn1nnnc1SCC(=O)c1ccc(Br)s1,0.9,2,11,0.4,65*
COC(=O)CSC1=C(C#N)C(=O)NC(c2ccccc2)S1 (centres undefined),0.1,3,92*,0.4,58*
O=C(Nc1ccc2c(c1)OCCO2)c1cccc(S(=O)(=O)N2CCCCC2)c1,0.4,4,63*,0.6,41
CSc1n[nH]c(NCc2cccs2)n1,1.1,9,-8,1.1,-9
O=C(Nn1c(-c2ccc(Br)cc2)nc2ccccc2c1=O)c1ccc([N+](=O)[O-])cc1,nt,6,nt,nt,nt
CN1/C(=C\C=N\NC(=O)c2ccccc2Br)C(C)(C)c2ccccc21,nt,25,nt,nt,nt
CCS(=O)(=O)N1CCC(C(=O)c2ccc(Cl)cc2)CC1,nt,7,nt,nt,nt
CCOC(=O)C1C(=O)NC(SCC(N)=O)=C(C#N)C1c1ccccc1OCC (centres undefined),0.6,29,42,0.2,76*
O=C(Cn1nnc(-c2ccc(S(=O)(=O)N3CCCC3)cc2)n1)NCC1CCCO1 (centres undefined),0.3,6,70*,0.7,26
SMILES,CYP2C9 act,Measles CPE,CYP2C9 inhib,CYP2C19 activ,CYP2C19 inh
Cc1cnc(C(=O)Nc2cc(S(=O)(=O)N3CCOCC3)ccc2N2CCN(C)CC2)cn1,nt,12,nt,nt,nt
CCn1c(SCC(=O)N2CCC(C(N)=O)(N3CCCCC3)CC2)nnc1-c1ccccc1,nt,11,nt,nt,nt
COc1ccc(S(=O)(=O)N2CCN(Cc3cccc(Cl)c3)CC2)cc1,0.4,5,61*,0.1,94*
COCCOC(=O)C1=C(C)N(Cc2ccccc2)C(=O)NC1c1ccc(OC)cc1 (centres undefined),0.3,52*,74*,0,98*
CC(C)(C)OC(=O)NCCc1nnc(SCc2c(Cl)cccc2Cl)o1,0.3,3,72*,0.1,92*
O=C(CCc1nc2ccccc2[nH]c1=O)OCC(=O)c1cccc2ccccc12,1.1,6,-13,1.1,-5
CC(=O)c1cc2c(cc1NC(=O)CN1CCCCCCC1)OCO2,0.3,13,69*,0.2,83*
Cc1cccc(NC(=O)CSc2nc(N)c(NC(=O)c3cccs3)c(=O)[nH]2)c1,nt,6,nt,nt,nt
COc1cc(OC)c(C2=NOC(C(=O)NCc3ccc4c(c3)OCO4)C2)cc1Cl (centres undefined),1.2,3,-16,0.1,93*
N#CCSc1ccsc1C(=O)Nc1ccc(F)cc1,1.2,7,-23,0.5,53*
CN1CCN(CCCn2cnc3c(=O)oc4ccccc4c32)CC1,1.1,11,-14,1.1,-5
Cc1ccc(C)c(N2CCN(CCCNC(=O)Cn3cc4c(n3)CCCCC4)CC2)c1,1,3,0,0.7,28
CCCCCNCc1ccc(OCc2ccc(Cl)nc2)c(OC)c1,nt,12,nt,nt,nt
O=C(c1ccccc1)N1CCCC(c2nc3c(nnn3Cc3ccccc3)c(=O)[nH]2)C1 (centres undefined),0.2,2,78*,0.8,24
CCOC(=O)c1ccc(CC(=O)c2oc3cc(O)ccc3c2C)o1,0.3,14,66*,0.7,28
O=C(Nc1ccc(N2CCCCC2)cc1)c1cccnc1Cl,1,9,-2,0.8,16
Clc1cc(Sc2ccc(Br)cc2)nnc1-c1ccccc1,0.3,5,68*,0.5,54*
CC(C)(C)n1nc2c(c1NC(=O)c1ccc(S(=O)(=O)N3CCCCC3)cc1)CS(=O)C2 (centres undefined),0.9,44*,10,0.9,6
Cc1cc(NS(=O)(=O)c2ccc(NC(=S)NC(=O)c3ccc(C(C)(C)C)cc3)cc2)no1,nt,6,nt,nt,nt
COC(=O)c1ccccc1NC(=O)CSc1nnc(-c2ccc(C)cc2)o1,nt,11,nt,nt,nt
COc1cccc(C2CC(c3cccc(Br)c3)n3nc(N)nc3N2)c1 (centres undefined),0.9,6,14,0.9,11
Cc1ccc(S(=O)(=O)c2c(C)nn(C(C)(C)C)c2OC(=O)c2ccco2)cc1,0.1,4,86*,0,99*
COC(=O)C1C(=O)C2=C(CC1C)NC(C)=C(C(=O)OC1CCCC1)C2c1ccc(N(C)C)cc1 (centres undefined),0.2,8,82*,0.5,54*
COC(=O)c1[nH]c2ccc(C)cc2c1NC(=O)CN1CCc2cc(OC)c(OC)cc2C1,0.2,8,81*,0.3,67*
Nc1ccc(C(=O)OCC(=O)N2CCOCC2)cc1[N+](=O)[O-],nt,11,nt,nt,nt
O=C(CSc1nnc(-c2ccccc2)c(-c2ccccc2)n1)NCc1ccco1,nt,7,nt,nt,nt
O=C(Nc1ccccc1N1CCOCC1)c1ccc2ccccc2n1,0.6,5,39,0.6,39
CCOC(=O)Cc1csc(NC(NC(=O)OCC)(C(=O)OCC)C(F)(F)F)n1 (centres undefined),nt,14,nt,nt,nt
